Bioassay records as filed in PubChem BioAssay.
Most compounds without a hit are left out; they make up all but 1.1% or so of the library.
IDH1 R132H inh: inhibitors of human mutant IDH1 R132H; O75874; IDH1-R132H enzyme, NADPH consumption, diaphorase/resazurin fluorescence; Potency, µM (doses to about 76.6 µM), for the others: at the top dose activity change, negative = inhibition, usual class: inhibitors; actives 0.093% (n = 390,000); AID 602179; note: nearly all actives have a fitted effect of over 65% in size
Target sequence (O75874 whole entry R132H, stated change not applied): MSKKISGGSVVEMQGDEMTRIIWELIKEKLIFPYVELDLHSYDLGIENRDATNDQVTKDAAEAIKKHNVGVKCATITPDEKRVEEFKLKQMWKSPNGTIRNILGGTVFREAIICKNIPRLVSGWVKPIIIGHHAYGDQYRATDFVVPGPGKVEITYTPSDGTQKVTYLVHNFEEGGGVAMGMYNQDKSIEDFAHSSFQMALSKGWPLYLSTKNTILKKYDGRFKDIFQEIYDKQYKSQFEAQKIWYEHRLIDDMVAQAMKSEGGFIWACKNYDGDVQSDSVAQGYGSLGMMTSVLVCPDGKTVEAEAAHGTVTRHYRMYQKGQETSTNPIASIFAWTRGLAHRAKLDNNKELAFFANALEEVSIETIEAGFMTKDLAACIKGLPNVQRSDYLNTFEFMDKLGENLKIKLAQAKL
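IDH1-R132H (0.5 ug/mL) preincubated 30 min with compound, then NADPH (0.016 mM) and alpha-KG (2 mM) added; 80 min at RT, pH 7.5. Remaining NADPH coupled via diaphorase/resazurin to fluorescence (540/590 nm); concentration-response curves normalized to no-enzyme control.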
RGS4 inhibitor: human RGS4 inhibition | Potency, µM (series often up to 114 µM), inactives show top-dose activity change, negative = inhibition, usual class: inhibitors | Transcreener GDP fluorescence polarization, RGS4-accelerated GTP hydrolysis | actives 0.039% (n = 390,000) | AID 504845; note: nearly all actives have a fitted effect of over 75% in size
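MLSMR compounds (23 nl, pin-transferred) preincubated 10 min at room temperature with a 500nM (2x) first reagent, then RGS4 at 900nM (2x) plus Transcreener GDP mix added; fluorescence polarization (620/688 nm) read before and after 90 min at 30 °C.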
TrxR1 inh: inhibitors of rat thioredoxin reductase 1 | O89049 | recombinant rTrxR1, NADPH fluorescence consumption, selenite substrate | Potency, µM (doses to about 114 µM), for the others: at the highest dose activity change, negative = inhibition, hits mostly inhibitors | actives 1% (n = 390,000) | AID 588453; note: nearly all actives have a fitted effect of over 65% in size
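Rat TrxR1 (90 nM in the dispensed reagent) was pre-reduced with 400 uM NADPH for 5 min at room temperature, then incubated with compound for 15 min. After 400 uM selenite was added, NADPH fluorescence (Ex 340/Em 450 nm) was followed for 8 min.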
TrxR1 substrate: is turned over as a substrate by rat TrxR1; purified TrxR1 substrate turnover, NADPH consumption readout; Potency, µM (titrated, usually from 114 µM), for the others: at the top dose activity change, negative = substrate turnover; actives 0.01% (n = 390,000); note: nearly all actives have a fitted effect of over 50% in size
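Rat TrxR1, dispensed at 90 nM, was prereduced with 400 uM NADPH (final) for 5 min at ~22 deg C, then incubated with compound 15 min before 400 uM selenite. A first-read NADPH fluorescence drop versus no-compound background flagged substrates.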
Eya2 phos inh: blocks the phosphatase activity of human Eya2; O00167; recombinant Eya2, OMFP fluorescence dephosphorylation (OMFP is methylfluorescein phosphate); Potency, µM (series often up to 76.9 µM), without a hit: at the highest dose activity, negative = inhibition, actives largely listed as inhibitors; actives 0.006% (n = 330,000)
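Eya2 (0.2 uM) preincubated 10 min at ambient with compound, then OMFP substrate added at 50 uM; 10 min reaction in 50 mM HEPES pH 7.5, 50 mM NaCl, 5 uM MgCl2, 0.05% BSA, 1 mM DTT. Fluorescence read at Ex 485/Em 525 nm.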
* marks the source's active call; other numbers are inactive results; ? = inconclusive; . = no result given; [ ] = remark or other dose. Calls come from the whole dose curve; as a rule, active = well fitted curve in the direction sought with a large enough effect; inconclusive = small, poorly fitted or top-dose-only effect, or another doubt; inactive = no such curve, though single readings can be large; an effect the other way counts as inactive or inconclusive. % is set by controls: 0 for no effect and ±100 for the full control effect; potency is the fitted concentration of half-maximal effect.

SMILES	IDH1 R132H inh	RGS4 inhibitor	TrxR1 inh	TrxR1 substrate	Eya2 phos inh
O=C(c1ccccc1)c1ccc2nc(-c3ccco3)c(-c3ccco3)nc2c1	7%	?	2.8µM*	5%[57.1 µM]	2%
NC(=O)N/N=C/c1ccc([N+](=O)[O-])o1	13%	-3%	7.1µM*	-15%	16%
Brc1cccc[n+]1CCC[n+]1ccccc1Br	.	.	6.3µM*	-12%	.
Cc1ccc(C)c(/C=C/C(=O)c2ccccc(=O)c2O)c1	8%	?	50µM*	-15%	2%
Cc1ccc(C(=O)N2C(=S)C(c3ccc(F)cc3)=NC23CCN(C)CC3)cc1	0%	-40%	20µM*	-10%	-10%
O=C1CC(/C=C/c2ccc([N+](=O)[O-])cc2)=Nc2ccccc2N1	-4%	-24%[11.4 µM]	-15%	-7%	-5%
O=C1/C(=C/c2cccnc2)Oc2cc(OS(=O)(=O)c3ccc(F)cc3)ccc21	?	-24%	8%	11%[57.1 µM]	15%
O=c1c(CN2CCN(Cc3ccccc3)CC2)coc2ccc(Cl)cc12	3%	-7%	22µM*	13%	-3%
O=C(CCl)N1c2ccccc2Oc2ccc3ccccc3c21	25%	?	2.5µM*	8%	.
CC(C)(C)NS(=O)(=O)c1ccc(CCC(=O)NCc2ccco2)cc1	1%	-10%	?	5%	-7%
CSCCC(NC(C)=O)C(=O)Oc1ccc2c3c(c(=O)oc2c1)CCCC3 (stereo unspecified)	8%	-26%	50µM*	583%	-1%
Cn1c(=O)c([N+](=O)[O-])c(-n2ccnc2)c2ccccc21	0%	?	10µM*	11%[57.1 µM]	16%
c1coc(-c2nc3ccccc3nc2-c2ccco2)c1	2%	?	?	25%	6%
C[N+](C)(C)CCCCCC(=O)/C=N/O	0%	-21%	17%	2%	0%
COc1ccc(-c2csc(-c3ccc(O)cc3)n2)cc1	-11%	-23%[11.4 µM]	56µM*	2%	-16%
Cc1cccnc1NCc1ccc(O)c2ncccc12	5%	-4%[11.4 µM]	?	-12%	17%
O=C(CN1C(=O)c2cccc3cccc1c23)NCc1ccncc1	13%	22%	-17%	-1%	-20%
COc1cc([N+](=O)[O-])ccc1NC(=O)CC1SC(=Nc2ccc(F)cc2)N(CCC2=CCCCC2)C1=O (stereo unspecified)	-1%	-40%	-7%	-10%	-6%
COC(=O)COC(=O)CC(CC(N)=O)c1ccccc1 (stereo unspecified)	-2%	-23%	5%	3%	9%
COc1ccc(/C(C)=N/NC(=O)c2sccc2-n2cccc2)cc1	0%	9%	17%	8%	0%
Cc1ccccc1N/N=C/c1sc(=O)n(Cc2cccc(C(=O)O)c2)c1Cl	-9%	?	50µM*	1%	-3%
O=C(CCl)Nc1ccccc1Sc1ccc(Cl)cc1	25%	-21%	8.9µM*	-9%	8%
CCS(=O)(=O)c1oc(-c2ccc(F)cc2)nc1S(=O)(=O)c1ccccc1	.	-48%	0.5µM*	8%	.
CCC(C)Cn1cnc2c(Sc3c([N+](=O)[O-])ncn3C)nc(N)nc21 (stereo unspecified)	7%	-13%	2.8µM*	1%	.
COc1ccccc1NC(=O)CN(Cc1ccco1)C(=O)c1ccc(N2CCCC2=O)cc1	0%	6%	6%[57.1 µM]	-12%	11%
COc1ccc(CNC(=O)CCS(=O)(=O)c2cccc3nonc23)cc1	4%	19%	11µM*	12%[57.1 µM]	-16%
